Inconclusive results are not listed. Values without a mark were called inactive. Calls of active or inactive are those of the source. Calls follow the shape of the dose curve; as a rule, active = well fitted inhibition curve with a large enough effect; inconclusive = small, poorly fitted or top-dose-only effect; inactive = flat fitted curve, though single readings scatter.
What follows are compounds tested against Phospholipid hydroperoxide glutathione peroxidase GPX4 (Homo sapiens) (UniProt P36969) (assay: Primary qHTS Assay for Inhibitors of Recombinant Selenoprotein Glutathione Peroxidase 4 (GPX4) (AID 1845192; also: nearly all actives have a fitted effect of over 65% in size)). Details: recombinant GPX4, GR-coupled NADPH fluorescence, 15 min; series mostly up to 50 µM; activity change, negative = inhibition: at the top concentration.
Phospholipid hydroperoxide glutathione peroxidase GPX4 (Homo sapiens), sequence (P36969 whole entry, looked up): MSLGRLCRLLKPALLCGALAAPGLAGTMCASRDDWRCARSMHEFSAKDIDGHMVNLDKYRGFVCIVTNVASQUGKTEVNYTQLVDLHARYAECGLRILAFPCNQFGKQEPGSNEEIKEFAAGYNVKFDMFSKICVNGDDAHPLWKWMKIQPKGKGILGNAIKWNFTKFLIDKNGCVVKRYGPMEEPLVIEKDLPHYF
Procedure, shortened: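 NADPH consumption followed by fluorescence at 340/450 nm, t=0 and after 15 min at room temperature. Reaction started with cumene hydroperoxide (0.5 mM final) after 30 min compound–GPX4 preincubation; final 200 nM GPX4, 100 nM GR, 1 mM GSH, 0.5 mM NADPH.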
With `C[C@H](N)CN1CCc2ccc(Br)cc21` the “activity change, negative = inhibition” value was -17.8%. With `C[N+]1(C)CCN(c2ccccc2)CC1` the “outcome” value was “inactive”. `C[C@H]1C2Cc3ccc(O)cc3[C@@]1(C)CCN2CC1CC1` was tested, and the “activity change, negative = inhibition” value was -3.04%. With `C[N+]1(C)CCc2cc3c(cc2[C@H]1[C@@H]1OC(=O)c2c1ccc1c2OCO1)OCO3` the “activity change, negative = inhibition” value was -18.4%. With `CC(C)(C)c1o[nH]c(=O)c1CC(N)C(=O)O` (stereo not given) the “outcome” value was “inactive”. For `O=c1ccc2[nH]cc(C3=CCNCC3)c2[nH]1`, the “activity change, negative = inhibition” value was -11%. In the case of `CC(=O)NBr`, the “activity change, negative = inhibition” value is reported as -4.54%. `CCCN(CCC)[C@H]1CCc2c(F)ccc(O)c2C1` was tested, and the “activity change, negative = inhibition” value was 1.85%. With `CC1(C(=O)O)C2CCC(O2)C1(C)C(=O)O` (stereo not given) the “outcome” value was “inactive”. In the case of `C[N+]1(C)CCOC(O)(c2ccc(-c3ccc(C4(O)C[N+](C)(C)CCO4)cc3)cc2)C1` (stereo not given), the “activity change, negative = inhibition” value is reported as -12.6%. For `C[N+](C)(C)CCOC(=O)CBr`, the “activity change, negative = inhibition” value was 4.71%. For `CN1CC[C@@]2(C)c3cc(OC(=O)Nc4ccccc4)ccc3N(C)[C@@H]12`, the “activity change, negative = inhibition” value was -7.4%. With `CC(N)[C@H](O)c1ccc(O)c(O)c1` (stereo not given in full) the “outcome” value was “inactive”. With `CP(=O)(O)C1=CCNCC1` the “outcome” value was “inactive”. With `Cc1[nH]c2ccc(O)cc2c1CCN` the “activity change, negative = inhibition” value was -21.5%. With `NCCCP(=O)(O)O` the “outcome” value was “inactive”. In the case of `C[N+](C)(C)CC#CCOC(=O)Nc1cccc(Cl)c1`, the “outcome” value is reported as “inactive”. With `COc1ccc(OC)c(C(O)C(C)N)c1` (stereo not given) the Potency was “inactive”. For `C=CCN1CCC23c4c5ccc(O)c4O[C@H]2C(=O)CC[C@@]3(O)C1C5` (stereo not given in full), the “activity change, negative = inhibition” value was 4.59%. `Nc1ccc(CCN2CCN(c3cccc(C(F)(F)F)c3)CC2)cc1` was tested, and the “activity change, negative = inhibition” value was -16.8%. In the case of `NCC(CP(=O)(O)O)c1ccc(Cl)cc1` (stereo not given), the “activity change, negative = inhibition” value is reported as -1.97%. For `NC(=O)COc1c(F)cc(SCCNS(=O)(=O)c2ccccc2)cc1F`, the “outcome” value was “inactive”. In the case of `Cc1o[nH]c(=O)c1CC(N)C(=O)O` (stereo not given), the “activity change, negative = inhibition” value is reported as -12.8%. With `N[C@@H](Cn1oc(=O)[nH]c1=O)C(=O)O` the “outcome” value was “inactive”. `c1ccc2c(c1)[I+]c1ccccc1-2` was tested, and the “activity change, negative = inhibition” value was 2.53%. For `CCOC(=O)c1ncn2c1[C@@H]1CCCN1C(=O)c1cc(OC)ccc1-2`, the “outcome” value was “inactive”. For `CC(N)Cc1c[nH]c2ccc(OCc3cccs3)cc12` (stereo not given), the “activity change, negative = inhibition” value was -6.76%. In the case of `NCCc1c[nH]c2ccc(C(N)=O)cc12`, the “activity change, negative = inhibition” value is reported as -8.64%. `O=[N+]([O-])/C=C/c1ccc2c(c1)OCO2` was tested, and the “outcome” value was “inactive”. In the case of `CCCN(CCC)[C@@H]1CCc2cccc(O)c2C1`, the “outcome” value is reported as “inactive”. In the case of `c1ccc2c(N3CCNCC3)cccc2c1`, the “outcome” value is reported as “inactive”. With `CCN1C[C@@]2(COC)C3[C@@H](OC)C4[C@@H]1C3([C@@H]1C[C@]3(O)[C@H](OC(=O)c5ccccc5)[C@@H]1[C@]4(OC(C)=O)[C@@H](O)[C@@H]3OC)[C@H](OC)C[C@H]2O` the “outcome” value was “inactive”. In the case of `Cc1cc([C@@H]2CCCN2C)on1`, the “outcome” value is reported as “inactive”. `NC(CCCCCP(=O)(O)O)C(=O)O` (stereo not given) was tested, and the “activity change, negative = inhibition” value was -0.568%. With `O=C1/C(=C/c2ccccc2)C[C@@]2(O)[C@H]3Cc4ccc(O)c5c4[C@@]2(CCN3CC2CC2)[C@H]1O5` the “activity change, negative = inhibition” value was -3.84%. For `C=CCN1C[C@@H](C)N([C@H](c2ccc(C(=O)N(CC)CC)cc2)c2cccc(OC)c2)C[C@@H]1C`, the “activity change, negative = inhibition” value was -8.55%. With `O=C(NC1CN2CCC1CC2)c1cc2ccoc2cn1` (stereo not given) the “activity change, negative = inhibition” value was -4.69%. `OCc1cnc[nH]1` was tested, and the “outcome” value was “inactive”. In the case of `CC(=O)OCC1=C(C(=O)O)N2C(=O)[C@@H](NC(=O)CCC[C@@H](N)C(=O)O)[C@H]2SC1`, the “activity change, negative = inhibition” value is reported as 2.73%. `CCCCCCCCCCCCCC(=O)O[C@@H]1[C@@H](C)[C@@]2(O)[C@@H](C=C(CO)C[C@@]3(O)C(=O)C(C)=C[C@@H]23)C2C(C)(C)[C@@]21OC(C)=O` (stereo not given in full) was tested, and the “outcome” value was “inactive”.

Reference: PubChem BioAssay (NCATS)
% is scaled to controls: 0 for no effect and ±100 for the full control effect.
